Screening results from PubChem.
An excerpt weighted towards active compounds, which were near 12% of everything screened.
Sfp inh: qHTS Assay for Inhibitors of Bacillus subtilis Sfp phosphopantetheinyl transferase (PPTase); 4'-phosphopantetheinyl transferase ffp (Bacillus subtilis), Q9F4F7; Biochemical Sfp PPTase activity, qHTS; Potency, µM, for inactives: largest response in the series, negative = inhibition, usual class: inhibitors; actives 3.5% (n = 310,000);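 further: the enzyme is Sfp with the accession as filed and its product quenches rhodamine fluorescence; 0% = enzyme reaction without inhibitor and -100% = no enzyme wells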
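With Hepes-Na pH 7.6 buffer containing 10 mM MgCl2, Sfp (15 nM) modified BHQ-2-YbbR (12.5 uM) using rhodamine-CoA (5 uM). Two reads 30 minutes apart at 525/598 nm yielded each well's rate.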
HP1b chromo inh: HTS for Inhibitors of HP1-beta Chromodomain Interactions with Methylated Histone Tails | Chromobox protein homolog 1 (Homo sapiens), P83916 | AlphaScreen HP1-beta / biotin-H3K9me3 peptide binding | Potency, µM (top dose mostly 114 µM), inactives show top-dose activity change, negative = inhibition, usual class: inhibitors | actives 0.56% (n = 390,000) | AID 540317, 2011; further: nearly all actives have a fitted effect of over 70% in size
Target sequence (P83916 whole entry, looked up): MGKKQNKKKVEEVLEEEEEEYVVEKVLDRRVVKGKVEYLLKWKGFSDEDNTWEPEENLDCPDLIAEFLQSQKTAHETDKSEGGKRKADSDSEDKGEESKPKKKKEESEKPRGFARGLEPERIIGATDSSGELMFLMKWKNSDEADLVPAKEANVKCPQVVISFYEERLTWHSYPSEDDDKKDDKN
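AlphaScreen: HP1-beta (50 nM) preformed 30 min with biotin-H3(1-18)K9me3 peptide (50 nM) in PBS pH 7.4, 0.01% Tween-20. Compound added for 30 min at RT, then streptavidin donor/nickel chelate acceptor beads (10 ug/mL) for 30 min.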
G9a inh: qHTS Assay for Inhibitors of Histone Lysine Methyltransferase G9a | Histone-lysine N-methyltransferase EHMT2 (Homo sapiens), Q96KQ7 | G9a H3K9 monomethylation, AlphaScreen, 2 h | Potency, µM (doses to about 102 µM), for the others: at the top dose activity, negative = inhibition, most hits filed as inhibitors | actives 8.8% (n = 350,000); further: on the % scale 0 is the no-effect control and ±100 the full control effect; nearly all actives have a fitted effect of over 75% in size
Target sequence (Q96KQ7 913-1193 limits assumed): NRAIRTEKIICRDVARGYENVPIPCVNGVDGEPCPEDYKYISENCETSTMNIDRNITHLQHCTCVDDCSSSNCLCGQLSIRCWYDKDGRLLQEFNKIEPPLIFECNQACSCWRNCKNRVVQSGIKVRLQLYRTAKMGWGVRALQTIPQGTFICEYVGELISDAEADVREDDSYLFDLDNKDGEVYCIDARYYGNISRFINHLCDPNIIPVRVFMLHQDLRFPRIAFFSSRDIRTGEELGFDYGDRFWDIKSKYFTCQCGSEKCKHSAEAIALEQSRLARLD
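Step 1: enzyme (final 20 nM) with compound, 15 min RT. Step 2: substrate peptide 500 nM and SAM 20 uM, 2 h RT. Step 3: anti-H3K9me1 antibody and AlphaScreen beads, 10 min, then plate read.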
JMJD2A Tudor inh: qHTS Assay for Inhibitors of JMJD2A-Tudor Domain. Lysine-specific demethylase 4A (Homo sapiens), O75164. AlphaScreen JMJD2A-Tudor / H3K4me3 peptide binding. Potency, µM (doses to about 114 µM), without a hit: at the top dose activity change, negative = inhibition, usual class: inhibitors. actives 4.4% (n = 390,000); further: on the % scale 0 is the no-effect control and ±100 the full control effect; nearly all actives have a fitted effect of over 50% in size
BAZ2B inh: qHTS Assay for Inhibitors of BAZ2B; Potency, µM (top dose mostly 114 µM), inactives show top-dose activity change, negative = inhibition, most hits filed as inhibitors; AID 504333, 2011; Bromodomain adjacent to zinc finger domain protein 2B (Homo sapiens), Q9UIF8; AlphaScreen BAZ2B-H3K14Ac peptide displacement; actives 4.4% (n = 360,000); further: on the % scale 0 is the no-effect control and ±100 the full control effect; nearly all actives have a fitted effect of over 60% in size
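In this displacement format the biotinylated H3(5-23) peptide acetylated at Lys14 serves as ligand at 50 nM, with BAZ2B at 50 nM in PBS pH 7.4 containing 0.01% Tween-20. Donor and acceptor beads are 10 ug/mL final.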
PLK1 PBD inh: qHTS for Inhibitors of PLK1-PDB (polo-like kinase 1 - polo-box domain): Primary Screen; Potency, µM, inactives show max response, negative = inhibition, most hits filed as inhibitors; Plk1 PBD binding of FITC phosphopeptide, fluorescence polarization; actives 2.8% (n = 360,000); further: series mostly up to about 57 µM; on the % scale 0 is the no-effect control and ±100 the full control effect; nearly all actives have a fitted effect of over 65% in size
The depositor's hits bear a star; ? = inconclusive; · = no result shown; ! = not active in a repeat; [ ] = dose if it differs, or a comment. The call rests on the fitted dose curve; in most records, active means well fitted curve in the direction sought with a large enough effect; inconclusive means small, poorly fitted or top-dose-only effect, or another doubt; inactive means no such curve, though single readings can be large; an effect the other way counts as inactive or inconclusive. Potency means the concentration at half of the fitted maximal effect.

SMILES	Sfp inh	HP1b chromo inh	G9a inh	JMJD2A Tudor inh	BAZ2B inh	PLK1 PBD inh
Oc1cccc(C(Nc2nccs2)c2ccc3cccnc3c2O)c1 (stereo not given)	8%	?	?	32µM*	28µM*	?
O=C(O)c1cccc(NC(=O)c2cccc(S(=O)(=O)Nc3cccc(C(=O)O)c3)c2)c1	·	24%	?	-20%	3%	·
Fc1ccc(C2=NC(c3cccc(C(F)(F)F)c3)=Nc3ccccc3N2)cc1	·	21%	-3%[59 µM]	-24%	-21%	·
Cc1ccccc1CN1CCNC(=O)C1CC(=O)NCCN1CCCCC1=O (stereo not given)	14%	38%	79µM*	-10%	-6%	-5%
N#C/C(=C\c1ccc(-c2ccccc2[N+](=O)[O-])o1)C(N)=O	?	20%	2%	-13%	-3%	-4%
O=C(Nc1ccc(Br)cc1Cl)c1cnccn1	16%	11%	-10%[59 µM]	50µM*	-7%	?
Cc1ccc(NC(=O)CSc2nc(=O)n(CCCN(C)C)c3c2CCC3)c(C)c1	·	13%	-27%	-8%	-8%	-5%
Cc1cc(C)c2c(N=NN(C)C)[nH]nc2n1	0%	31%	45µM*	-6%	5%	?
COc1cc(/C=C2/SC(=Nc3ccc(O)cc3)NC2=O)cc(OC)c1O	9%	0%	-39%	-12%	11%	5%
CC(=O)c1cc(NC(=O)c2cccc(C(F)(F)F)c2)c(=O)oc1C	14µM*	-12%	25µM*	-20%[11.4 µM]	-20%	24µM*
COc1cc2c(cc1OC)C1(CCCC1)CNC2c1ccc([N+](=O)[O-])cc1 (stereo not given)	5%	-5%	35µM*	-27%	?	1%
CC(C)NCC(O)c1ccc(O)c(O)c1 (stereo not given)	-24%	11%	14µM*!	-7%	-27%	4%
COC(=O)C1=C(N)N(c2ccc(F)cc2)C2=C(C(=O)CCC2)C1c1ccc2c(c1)OCO2 (stereo not given)	12%	35%	12%[12.7 µM]	-8%	2%	-5%
C#CCOCCOCCOCCNc1nc(N2CCN(C(=O)[C@H](CCCCN)n3cc(C(N)COC(=O)C(F)(F)F)nn3)CC2)nc(N2CCN(C(=O)[C@H](CCCCN)n3cc(C(N)CC(C)C)nn3)CC2)n1 (stereo not given in full)	11%	·	?	·	79µM*	·
COc1ccc(C2C(C(C)=O)=C(O)C(=O)N2C)c(OC)c1 (stereo not given)	-9%	19%	45µM*	?	-37%	-6%
CC(C)(CS(=O)(=O)[O-])NC(=O)CC[N+](C)(C)CCO	3%	8.9µM*	?	3.2µM*	2.8µM*	-18%
FC(F)(F)c1cccc(-n2c(Cn3nnc4ccccc43)n[nH]c2=S)c1	89µM*	47%	·	-24%	-6%	-12%
Cc1cnnn1-c1ccc(C(=O)CCl)cc1	?	39%	19%[0.501 µM]	-31%[57.1 µM]	?	3.8µM*
CN(C)c1ncc2nc(-c3ccc(F)cc3)c(=O)n(C)c2n1	22%	·	-6%[0.501 µM]	·	·	·
CCC(C)(C)C1CCC(=NNc2nc3ccccc3[nH]2)CC1 (stereo not given)	-39%	18%	?	-35%	?	-21%
Cn1c(=O)c2[nH]c(Br)nc2n(C)c1=O	5%	·	-41%[12.7 µM]	·	·	·
COc1cc(Nc2nn(-c3ccc(OC(F)(F)F)cc3)nc2C(C)=O)cc(OC)c1	·	36%	2%[59 µM]	-8%	-3%	·
COc1ccc(C(=O)CSc2cc(C)[nH]c(=O)n2)cc1	-6%	-13%	?	?	50µM*	-27%
CCOC(=O)c1ccccc1NC(=O)NCc1cccn1Cc1ccc(F)cc1	·	50%	16%[59 µM]	0%	-19%	·
CC(=O)N1C[C@@H](CO)[C@@H](N(C)C(=O)C(C)(C)C)C[C@H]1c1ccccc1	·	·	·	·	·	-6%
SMILES	Sfp inh	HP1b chromo inh	G9a inh	JMJD2A Tudor inh	BAZ2B inh	PLK1 PBD inh
O=C(/C=C/c1ccccc1[N+](=O)[O-])N1CCN(c2ccccc2F)CC1	0%	14%	56µM*	-30%	?	-2%
CCOc1ccc(CCNC(=O)c2ccc(Cl)c(S(=O)(=O)N3CCOCC3)c2)cc1OCC	·	?	56µM*	?	56µM*	-7%
COc1cc2c(cc1OC)C(c1ccccc1)N(C(=O)C(C)(C)C)CC2 (stereo not given)	4%	31%	58%	-15%	3%	-5%
CCOC(=O)C1CCCN(C(=O)CCNS(=O)(=O)c2ccc3c(c2)CCC(=O)N3)C1 (stereo not given)	7%	?	-4%	?	5%	17µM*
Cc1ccc(NC(=O)CN(C)CC(=O)Nc2ccc(N3CCOCC3)cc2)cc1F	2%	?	-143%[59 µM]	7.9µM*	18µM*	5%
CCn1cc(S(=O)(=O)c2cccc(C)c2)c(=O)c2cc(F)c(N3CCCC(C)C3)cc21 (stereo not given)	·	28%	6%[59 µM]	-11%	5%	·
S=c1[nH]ccn1Cc1ccccc1	-26%	-31%	6.3µM*	14µM*	-15%	30µM*
Cc1cc(C)cc(NC(=O)CSc2nc(-c3cccc(Cl)c3)nc3c2Cc2c(CO)cnc(C)c2O3)c1	·	49%	1%[59 µM]	8%	50µM*	·
COc1ccccc1C(CNc1nc(C(F)(F)F)nc2ccccc12)N(C)C (stereo not given)	1%	18%	10%	-9%	-3%	1%
N#Cc1c(N)n[nH]c1-c1cc2c([nH]1)CCCC2	1%	-20%	?	?	?	6%
Cc1ccc(-c2[nH]ncc2CNCCc2cnn(-c3ccccc3)c2)cc1C	79µM*	5%	-35%	-23%	-39%	-3%
CCc1ccc2c(c1)C1(NN=C(c3cccc4ccccc34)S1)C(=O)N2 (stereo not given)	-3%	·	?	·	20µM*	·
